In PubChem BioAssay (Tox21):
Several values for one entry are separate records, joined by “and”; a condition that tells them apart may be missing. Equal values may be shown once. Records with an inconclusive call do not appear. A structure can be active in one record and inactive in another. Activity calls are given as the source filed them. Unless noted, the call rests on the fitted dose curve; in most records, active means well fitted curve in the direction sought with a large enough effect in the repeat runs; inconclusive means weak or mixed curves; inactive means no such curve, though single readings can be large; an effect the other way counts as inactive or inconclusive.

Legend:
[1] = target: Retinoic acid receptor RXR-alpha (Homo sapiens) (UniProt P19793); experiment: qHTS assay to identify small molecule agonists of the RXR signaling pathway (AID 1159527; calls by dose curve; further: nearly all actives have a fitted effect of over 35% in size)
Sequence of Retinoic acid receptor RXR-alpha (Homo sapiens) (P19793 whole entry, looked up): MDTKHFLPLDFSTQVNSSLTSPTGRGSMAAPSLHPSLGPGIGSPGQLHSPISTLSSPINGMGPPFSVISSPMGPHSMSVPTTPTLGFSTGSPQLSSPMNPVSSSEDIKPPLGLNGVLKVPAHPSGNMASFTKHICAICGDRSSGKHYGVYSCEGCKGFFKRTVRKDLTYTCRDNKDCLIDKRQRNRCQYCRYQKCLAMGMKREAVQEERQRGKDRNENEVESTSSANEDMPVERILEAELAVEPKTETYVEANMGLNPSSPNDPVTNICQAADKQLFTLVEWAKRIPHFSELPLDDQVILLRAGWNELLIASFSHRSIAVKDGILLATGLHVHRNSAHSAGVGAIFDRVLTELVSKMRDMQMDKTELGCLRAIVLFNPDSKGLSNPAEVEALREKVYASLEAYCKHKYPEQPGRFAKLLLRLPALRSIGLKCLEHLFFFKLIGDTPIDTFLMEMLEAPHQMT
How it was run: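 Compounds in DMSO were added to RXR-alpha-UAS-bla HEK 293T cells kept in 2% charcoal-stripped serum, and incubated 16 hr at 37 C with 5% CO2. Reporter signal came from a 2 hr B/G FRET substrate step.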

[2] = qHTS assay to identify small molecule agonists of the RXR signaling pathway - cell viability counter screen (AID 1159529); further: nearly all actives have a fitted effect of over 50% in size; further: potency means the concentration at half of the fitted maximal effect;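 on activity change, negative = cytotoxicity: HEK 293T cells carrying an RXR-alpha UAS beta-lactamase reporter; series mostly up to about 77 µM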
How it was run: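 Counter screen: CellTiter-Glo luminescence. Cells: RXR-alpha-UAS-bla HEK 293T. Medium: 2% charcoal-stripped FBS. Treatment: 16 h, 37 C. Reagent incubation: 30 min, RT.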

[3] = qHTS assay to identify small molecule antagonists of the retinoid acid receptor (RAR) signaling pathway - cell viability counter screen (AID 1159551); further: nearly all actives have a fitted effect of over 35% in size
How it was run: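 Cytotoxicity counter screen in C3RL4 cells: 6 h compound exposure with 1 uM retinol (final), viability from cellular ATP by luminescence.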

[4] = qHTS assay to identify small molecule agonists of the retinoic acid receptor (RAR) signaling pathway (AID 1159553)
How it was run: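 Agonist activity was scored in C3RL4 cells bearing a retinoic acid response element luciferase construct. Cells were treated with compounds for 6 hr at 37 C, and luciferase signal was measured as luminescence.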

[5] = qHTS assay to identify small molecule antagonists of the estrogen related receptor (ERR) signaling pathway from Tox21 library - cell viability counter screen (AID 1224834); further: nearly all actives have a fitted effect of over 30% in size; further: potency means the concentration at half of the fitted maximal effect
How it was run: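 Cytotoxicity of test substances is gauged in the same ERR cells used for the antagonist screen, after 17.5 h of compound treatment at 37 C, by CellTiter-Fluor fluorescence measured after 30 min.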

[6] = target: Luciferin 4-monooxygenase (Photinus pyralis) (UniProt P08659); experiment: qHTS assay to identify small molecule inhibitors of firefly luciferase (AID 1224835); further: series mostly up to about 120 µM; nearly all actives have a fitted effect of over 25% in size
Sequence of Luciferin 4-monooxygenase (Photinus pyralis) (P08659 whole entry, looked up): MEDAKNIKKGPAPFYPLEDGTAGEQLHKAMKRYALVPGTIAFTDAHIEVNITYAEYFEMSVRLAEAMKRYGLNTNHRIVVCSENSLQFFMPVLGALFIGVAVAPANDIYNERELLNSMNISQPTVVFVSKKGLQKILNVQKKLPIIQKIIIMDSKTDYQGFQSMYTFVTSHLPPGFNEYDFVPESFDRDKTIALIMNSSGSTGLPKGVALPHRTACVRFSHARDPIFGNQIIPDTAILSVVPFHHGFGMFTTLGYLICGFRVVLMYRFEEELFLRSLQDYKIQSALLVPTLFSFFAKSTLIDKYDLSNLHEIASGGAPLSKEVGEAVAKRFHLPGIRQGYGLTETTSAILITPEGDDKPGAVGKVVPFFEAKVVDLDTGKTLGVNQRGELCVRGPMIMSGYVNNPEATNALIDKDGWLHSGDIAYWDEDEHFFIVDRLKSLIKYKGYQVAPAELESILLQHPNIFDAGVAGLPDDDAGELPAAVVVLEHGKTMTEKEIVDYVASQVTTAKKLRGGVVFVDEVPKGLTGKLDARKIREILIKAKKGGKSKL
How it was run: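 Quantitative HTS format; KM concentrations of both substrates. Purified P. pyralis FLuc activity quantified from luminescence images.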

[7] = qHTS assay to identify small molecule agonists of the constitutive androstane receptor (CAR) signaling pathway - cell viability counter screen (AID 1224836); further: nearly all actives have a fitted effect of over 45% in size; further: potency means the concentration at half of the fitted maximal effect; on viability change, negative = cytotoxic: series mostly up to about 92 µM
How it was run: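 Double-stable HepG2 hepatoma cells (hCAR plus CYP2B6-2.2kb) are treated for 23 h at 37 C with test compounds in 15-point concentration series. PK11195 at 0.75 uM final is co-added. Cell viability is quantified by CellTiter-Fluor.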

[8] = qHTS assay to identify small molecule antagonists of the constitutive androstane receptor (CAR) signaling pathway - cell viability counter screen (AID 1224837); further: nearly all actives have a fitted effect of over 45% in size; further: potency means the concentration at half of the fitted maximal effect; on activity change, negative = cytotoxicity: series mostly up to about 92 µM
How it was run: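 Multiplexed cytotoxicity read-out for the CAR antagonist screen: double-stable HepG2-CYP2B6-hCAR cells co-treated with 50 nM CITCO (final) and compound over 15 concentrations, incubated 23 hr, then assessed by CellTiter-Fluor fluorescence.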

[9] = target: Nuclear receptor subfamily 1 group I member 3 (Homo sapiens) (UniProt Q14994); experiment: qHTS assay to identify small molecule antagonists of the constitutive androstane receptor (CAR) signaling pathway (AID 1224838); further: nearly all actives have a fitted effect of over 40% in size
Sequence of Nuclear receptor subfamily 1 group I member 3 (Homo sapiens) (Q14994 whole entry, looked up): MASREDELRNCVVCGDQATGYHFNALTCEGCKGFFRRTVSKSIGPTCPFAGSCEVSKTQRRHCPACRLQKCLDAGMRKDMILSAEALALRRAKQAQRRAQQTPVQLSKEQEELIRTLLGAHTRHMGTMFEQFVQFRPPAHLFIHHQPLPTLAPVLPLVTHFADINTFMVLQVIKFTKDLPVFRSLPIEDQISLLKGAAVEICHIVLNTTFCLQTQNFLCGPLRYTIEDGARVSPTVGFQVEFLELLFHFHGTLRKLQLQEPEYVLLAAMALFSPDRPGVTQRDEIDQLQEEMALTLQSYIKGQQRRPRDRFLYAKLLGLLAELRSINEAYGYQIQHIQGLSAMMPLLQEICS
How it was run: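 Compounds were titrated across 15 concentrations onto HepG2 cells double-stably expressing hCAR and a CYP2B6-2.2kb reporter, together with 50 nM CITCO (final). After 24 h at 37 C, luciferase activity was measured by luminescence.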

[10] = target: Nuclear receptor subfamily 1 group I member 3 (Homo sapiens) (UniProt Q14994); experiment: qHTS assay to identify small molecule agonists of the constitutive androstane receptor (CAR) signaling pathway (AID 1224839);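 further: HepG2 cells stably carrying human CAR and a CYP2B6 luciferase reporter; series mostly up to about 92 µM; nearly all actives have a fitted effect of over 15% in size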
How it was run: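 Readout: firefly luciferase luminescence via ONE-Glo. System: HepG2 double-stable for hCAR and CYP2B6-2.2kb. Conditions: 15-point compound titration, PK11195 at 0.75 uM final, 24 h incubation.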

[11] = qHTS assay to identify small molecule antagonists of the estrogen related receptor signaling pathway with the pleiotropic PPARgamma coactivator (PGC) from Tox21 10K library - cell viability counter screen (AID 1224840; active means well fitted cell-killing curve with a large enough effect in the repeat runs, not every such curve was filed as active; further: nearly all actives have a fitted effect of over 40% in size; further: potency means the concentration at half of the fitted maximal effect)
How it was run: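 Step one, plate 2,000 PGC/ERR cells per well; step two, incubate 6 h at 37 C/5% CO2; step three, pin-transfer compounds; step four, incubate 17.5 h; step five, add CellTiter-Fluor and read fluorescence after 30 min.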

[12] = qHTS assay to identify small molecule antagonists of the estrogen related receptor signaling pathway with the pleiotropic PPARgamma coactivator (PGC) from Tox21 10K library (AID 1224841; call rule not given here; further: series mostly up to about 92 µM; actives are mostly falling curves and most rising ones were filed inactive; nearly all actives have a fitted effect of over 50% in size)
How it was run: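 Antagonism in this quantitative HTS is taken from loss of luciferase signal in PGC/ERR cells. Cells (2,000/well) are treated with compounds in DMSO after a 6 h settling period and read by One-Glo luminescence after 18 h.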

[13] = qHTS assay to identify small molecule agonists of the estrogen related receptor signaling pathway with the pleiotropic PPARgamma coactivator (PGC) from Tox21 10K library (AID 1224842); further: nearly all actives have a fitted effect of over 15% in size
How it was run: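 PGC/ERR reporter cells (NTP line) were seeded 2,000 per well, rested 6 h at 37 C/5% CO2, then pin-dosed with compounds in DMSO for 18 h at 37 C; luciferase read by One-Glo luminescence after 30 min at room temperature.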

[14] = target: Thyrotropin receptor (Homo sapiens) (UniProt P16473); experiment: qHTS assay to identify small molecule agonists of the thyroid stimulating hormone receptor (TSHR) signaling pathway (AID 1224843; calls by dose curve; further: nearly all actives have a fitted effect of over 45% in size)
Sequence of Thyrotropin receptor (Homo sapiens) (P16473 whole entry, looked up): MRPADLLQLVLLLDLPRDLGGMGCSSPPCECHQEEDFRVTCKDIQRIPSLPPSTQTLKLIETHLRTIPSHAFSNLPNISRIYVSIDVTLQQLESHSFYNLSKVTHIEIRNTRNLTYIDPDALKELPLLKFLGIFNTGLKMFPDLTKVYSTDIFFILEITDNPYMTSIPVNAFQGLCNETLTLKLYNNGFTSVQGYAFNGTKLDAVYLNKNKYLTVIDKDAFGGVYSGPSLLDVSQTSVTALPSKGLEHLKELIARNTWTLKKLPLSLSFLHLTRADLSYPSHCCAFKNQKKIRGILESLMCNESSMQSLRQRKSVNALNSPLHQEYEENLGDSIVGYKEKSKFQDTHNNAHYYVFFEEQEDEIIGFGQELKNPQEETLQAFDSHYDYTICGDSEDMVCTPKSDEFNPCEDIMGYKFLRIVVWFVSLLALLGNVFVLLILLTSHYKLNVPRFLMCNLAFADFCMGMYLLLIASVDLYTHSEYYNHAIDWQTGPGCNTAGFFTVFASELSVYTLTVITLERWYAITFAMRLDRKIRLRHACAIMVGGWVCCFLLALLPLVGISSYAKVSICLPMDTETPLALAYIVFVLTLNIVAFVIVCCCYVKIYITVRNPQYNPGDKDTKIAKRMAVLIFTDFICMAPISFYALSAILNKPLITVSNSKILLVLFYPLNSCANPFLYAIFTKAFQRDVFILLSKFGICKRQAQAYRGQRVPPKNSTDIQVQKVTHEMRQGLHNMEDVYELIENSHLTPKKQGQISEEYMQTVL
How it was run: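 TSHR-expressing HEK293 cells (800 per well) were exposed to compounds for 30 min at room temperature. cAMP was then detected by HTRF competition with cAMP-d2 and anti-cAMP cryptate, read after 1 h at room temperature. Fifteen concentrations, triplicate.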

[15] = qHTS assay to identify small molecule antagonists of the retinoic acid receptor (RAR) signaling pathway (AID 1159552; further: nearly all actives have a fitted effect of over 50% in size)
How it was run: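 Antagonism of retinol-induced RARE reporter activity was measured in C3RL4 cells. Exposure to compounds and 1 uM final retinol lasted 6 hr at 37 C, with luminescence as endpoint.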

[16] = qHTS assay to identify small molecule antagonists of the estrogen related receptor (ERR) signaling pathway - cell viability counter screen (AID 1224818);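 further: series mostly up to about 46 µM; viability measured after 17.5 h of compound exposure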
How it was run: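 Cells carrying the ERR pathway reporter were seeded and incubated for 6 hours before compound addition. After a 17.5-hour exposure at 37 C, live-cell protease activity was measured by CellTiter-Fluor fluorescence following 30 minutes of incubation.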

[17] = qHTS assay to identify small molecule antagonists of the estrogen related receptor signaling pathway with the pleiotropic PPARgamma coactivator (PGC) cell viability counter screen (AID 1224822;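 further: series mostly up to about 46 µM; viability read after 17.5 h compound exposure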)
How it was run: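 Seed PGC/ERR cells (2,000/well); incubate 6 h at 37 C/5% CO2; pin-transfer compounds in DMSO; incubate 17.5 h at 37 C; add CellTiter-Fluor; after 30 min read fluorescence.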

[18] = qHTS assay to identify small molecule agonists of the estrogen related receptor (ERR) signaling pathway (AID 1224820)
How it was run: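 Quantitative HTS of the LOPAC library used NTP ERR reporter cells treated 18 h at 37 C. Signal is luminescence after One-Glo addition and a 30 min room-temperature incubation.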

[19] = system: estrogen-related receptor alpha (ERRalpha) with PGC-1alpha coactivator, human; experiment: qHTS assay to identify small molecule antagonists of the estrogen related receptor signaling pathway with the pleiotropic PPARgamma coactivator (PGC) (AID 1224821; calls by dose curve;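 further: series mostly up to about 46 µM; lower luminescence signal means antagonism of PGC/ERR signalling; nearly all actives have a fitted effect of over 50% in size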)
How it was run: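 Quantitative HTS for antagonism: PGC/ERR cells received compounds after 6 h attachment and were incubated 18 h at 37 C, with luminescence (One-Glo) as the endpoint.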

[20] = qHTS assay to identify small molecule agonists of the estrogen related receptor signaling pathway with the pleiotropic PPARgamma coactivator (PGC) (AID 1224823)
How it was run: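 Cell-based luciferase assay in the NTP-supplied PGC/ERR line, 2,000 cells/well; 18 h compound exposure at 37 C, luminescence after One-Glo.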
On the % scale 0 is the no-effect control and ±100 the full control effect.

O=C(O)CCCc1ccccc1
inactive: Potency [1] | Potency [2] | outcome [3] | Potency [4] | Potency [5] | Potency [6] | Potency [7] | Potency [8] | Potency [9] | Potency [10] | Potency [11] | Potency [12] | outcome [13] | Potency [14]

NCCCNCCSP(=O)(O)O
inactive: activity change, negative = cytotoxicity [2] 8.34% [at 6.97 µM] | activity change, negative = cytotoxicity [3] 1.85% [at 8.39 µM] | activity, negative = inhibition [15] 8.45% [at 8.39 µM] | activation [4] -0.783% [at 8.36 µM] | outcome [16] | outcome [17] | viability change, negative = cytotoxic [5] 2.57% [at 8.39 µM] | activity change, negative = inhibition [6] 0.729% [at 10.5 µM] | viability change, negative = cytotoxic [7] 10.5% [at 8.39 µM] | activity change, negative = cytotoxicity [8] 2.76% [at 8.39 µM] | activity, negative = inhibition [9] -1.02% [at 8.39 µM] | activation [10] -1.23% [at 8.39 µM] | viability change, negative = cytotoxic [11] 11.6% [at 8.39 µM] | activation [14] 0.0403% [at 8.39 µM]

CN(C)CCCN1c2ccccc2CCc2ccc(Cl)cc21
inactive: Potency [1] | outcome [3] | outcome [18] | outcome [19] | outcome [20] | Potency [10] | outcome [13] | Potency [14]
54.5 µM (active) and inactive: Potency [11]
active: Potency [2] 38.9 µM | Potency [5] 54.5 µM and 23.7 µM | Potency [7] 48.6 µM and 29.8 µM | Potency [8] 48.6 µM

CC(=O)Nc1c(I)cc(I)c(C(=O)O)c1I
inactive: Potency [2] | outcome [3] | Potency [15] | Potency [4] | Potency [5] | Potency [6] | Potency [7] | Potency [8] | Potency [9] | Potency [10] | Potency [11] | Potency [12] | outcome [13]

Oc1ccc(C2CNCCc3c2cc(O)c(O)c3Cl)cc1 (stereo not given)
inactive: Potency [1] | Potency [2] | outcome [3] | outcome [16] | outcome [17] | Potency [5] | Potency [6] | Potency [7] | Potency [8] | Potency [9] | Potency [10] | Potency [11] | Potency [14]

CC/C=C\CC/C=C/CO
inactive: Potency [1] | Potency [2] | outcome [3] | Potency [4] | Potency [5] | Potency [6] | Potency [7] | Potency [8] | Potency [9] | Potency [10] | Potency [11] | Potency [12] | outcome [13]

CS(=O)(=O)O
inactive: Potency [1] | Potency [2] | outcome [3] | Potency [5] | Potency [6] | Potency [7] | Potency [8] | Potency [9] | Potency [10] | Potency [11] | Potency [12] | outcome [13] | Potency [14]

CCCCOCCOCCOCCCC
inactive: Potency [1] | Potency [2] | outcome [3] | Potency [5] | Potency [6] | Potency [7] | Potency [8] | Potency [9] | Potency [10] | Potency [11] | Potency [12] | outcome [13] | Potency [14]

CC(C)(O)C(=O)c1ccccc1
inactive: Potency [2] | outcome [3] | Potency [15] | Potency [4] | Potency [5] | Potency [6] | Potency [7] | Potency [8] | Potency [9] | Potency [10] | Potency [11] | Potency [12] | outcome [13] | Potency [14]
